ERK EGF block: inhibitors of EGF-stimulated ERK signaling pathway. HEK293-V1b, EGF-stimulated phospho-ERK AlphaScreen. Potency, µM (top dose mostly 11.5 µM), without a hit: at the highest dose activity change, negative = inhibition, hits mostly inhibitors. hit rate 0.41% among 130,000;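 note: plate controls were stimulated vehicle wells for no effect and unstimulated vehicle basal for full effect; nearly all actives have a fitted effect of over 55% in size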
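V1b-HEK293, 1% FBS o/n; cpd 30 min 37C; EGF 25 nM final, 5 min; lyse 10 min; AlphaScreen beads 5 h RT. Normalized DMSO basal vs EGF max; Hill AC50.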
NPSR antag: neuropeptide S receptor (human) antagonism, cAMP; hit rate 1% among 220,000; Q6W5P4; AID 1461; Potency, µM (series often up to 38.3 µM), without a hit: at the top dose activity change, negative = inhibition, usual class: inhibitors; CHO-NPSR cells, cAMP TR-FRET, antagonist mode; note: nearly all actives have a fitted effect of over 50% in size
Target sequence (Q6W5P4 whole entry, looked up): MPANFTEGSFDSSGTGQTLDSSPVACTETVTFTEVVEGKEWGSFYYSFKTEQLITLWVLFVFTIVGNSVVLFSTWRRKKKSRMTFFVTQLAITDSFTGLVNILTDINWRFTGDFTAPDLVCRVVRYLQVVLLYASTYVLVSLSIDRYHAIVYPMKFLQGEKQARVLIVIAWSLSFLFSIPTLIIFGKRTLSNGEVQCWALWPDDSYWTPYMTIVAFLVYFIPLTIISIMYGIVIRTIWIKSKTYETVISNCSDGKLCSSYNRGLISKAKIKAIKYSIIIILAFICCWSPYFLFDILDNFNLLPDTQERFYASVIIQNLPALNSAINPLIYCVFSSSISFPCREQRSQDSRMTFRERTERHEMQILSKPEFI
Starred values were filed as active, the others as inactive; ? = inconclusive; . = no result shown; [ ] = another dose, or the depositor's remark. Shown is part of a subset that was picked to be rich in hits. Calls come from the whole dose curve; as a rule, active = well fitted curve in the direction sought with a large enough effect; inconclusive = small, poorly fitted or top-dose-only effect, or another doubt; inactive = no such curve, though single readings can be large; an effect the other way counts as inactive or inconclusive. Unless noted, % is set by controls: 0 for no effect and ±100 for the full control effect; potency is the fitted concentration of half-maximal effect.

SMILES | ERK EGF block | NPSR antag
CCOC(=O)c1sc(=NC(=O)c2cccs2)n(C)c1C | -6% | 3.2µM*
C=C1C(=O)C=C2CN(C(=O)c3ccccc3)[C@@](Cc3ccc(OC)cc3)(C(=O)OC)[C@@H]12 | 13µM* | .
CN(C)S(=O)(=O)c1cccc(-c2nn(-c3ccccc3)cc2/C=C(\C#N)c2nc3ccccc3[nH]2)c1 | -8% | -23%
CC1=CN2C(=N)/C(=C/c3ccco3)C(=O)N=C2S1 | 8% | -24%
Cc1nc2c(c(=O)n1Cc1ccccc1Cl)c1nc3ccccc3nc1n2Cc1ccco1 | . | 13µM*
CCCCNC(=O)c1cc2c(-c3ccc(Cl)cc3)nn(C)c2s1 | . | -24%[46.1 µM]
CNc1ccccc1C(=O)N1CCc2c([nH]c3ccccc23)C1=O | 29% | .
O=[N+]([O-])c1ccc2nc(-c3ccncc3)[nH]c2c1 | 2%[57.5 µM] | 8%
CC(C1CCCC(=O)C1)[N+](=O)[O-] (configuration not stated) | -10% | .
COC1(OC)N=C(N)C2(C#N)C(c3ccc(C)cc3)C12C#N (configuration not stated) | . | 1%[46.1 µM]
CC1(C)C(=O)Nc2ccccc2N1C(=O)CSc1nc(-c2ccccc2)cs1 | 10% | 1%
COc1cccc2c1CCC1=CC(=O)CC[C@@]12C | 5% | .
CCOC(=O)c1c(CSc2ccccc2)n(C)c2ccc(O)c(CN3CCOCC3)c12 | ? | 7.9µM*
CCCCn1c(NC(=O)c2ccccc2Cl)c(C#N)c2nc3ccccc3nc21 | . | 10µM*
CCOC(=O)c1sc(=NC(=O)c2ccc(Cl)s2)n(C)c1C | -6% | -52%
O=C(OC1Cc2c(O)cc(O)cc2OC1c1cc(O)c(O)c(O)c1)c1cc(O)c(O)c(O)c1 (configuration not stated) | 13% | .
CC(=O)N1[C@H](Cc2ccccc2)C=C[C@]1(C)C(=O)O | -1% | .
COc1ccc(NC(=O)N2c3ccccc3C(C)=CC2(C)C)cc1 | 0% | -19%
CN(C)c1ncc2nc(-c3cc(F)cc(F)c3)c(=O)n(Cc3cccs3)c2n1 | -11% | .
COc1ccc(Cn2c3nc4ccccc4nc3c3c(=O)n(Cc4ccco4)c(C)nc32)cc1 | . | -25%[46.1 µM]
CCOC(=O)c1cnc(Nc2nc3ccccc3o2)nc1CSC(=S)N(CC)CC | -4% | 0.5µM*
COc1ccc([C@H]2[C@H](C(=O)OC(C)(C)C)N3N=Cc4ccccc4C3C23C(=O)c2ccccc2C3=O)c(OC)c1 (some centres not stated) | 6% | -21%
Cc1cccc(CSc2cccc3cccnc23)c1 | . | 3.2µM*
O=C1C=CC(=O)c2c1ccc1c2ccc2ccccc21 | -11%[25.7 µM] | .
Cc1nc(NC2CCCCC2)c2nc(-c3ccccc3)n(CCN3CCCC3)c2n1 | 5% | .
SMILES | ERK EGF block | NPSR antag
CCCCC/C=C\C/C=C\CCCCCCCCCC(=O)NC(C)C(=O)O (configuration not stated) | 3% | .
O=C(/C(=C/O)N=Nc1ccccc1)c1cccs1 | ? | 10µM*
CCC(C)C(=O)O[C@H]1C[C@@H](C)C=C2C=C[C@H](C)[C@H](CC[C@@H]3C[C@@H](O)CC(=O)O3)C21 (some centres not stated) | 8% | .
O=C(c1cnccn1)N1CCC[C@@]2(CCN(Cc3cc(C(F)(F)F)cc(C(F)(F)F)c3)C2)C1 | -4% | .
CCCCS(=O)(=O)/C=C\C=C/S(=O)(=O)CCCC | . | 5µM*
C=CCOC(=O)N[C@H](c1ccccc1)C(C(C)=O)C(C)=O | -9% | .
O=C1ON=C(c2cccc([N+](=O)[O-])c2)/C1=C/c1ccc(O)cc1 | 4% | 10µM*
CCN1C(=O)C2(C(C(=O)c3ccc(C)o3)=C(O)C(=O)N2CCCN2CCOCC2)c2ccccc21 (configuration not stated) | . | -8%[46.1 µM]
O=Cc1s/c(=N\S(=O)(=O)c2ccccc2)n(CCCCl)c1Cl | 22µM* | 10µM*
COc1ccc(N2CCC(CNC(=O)Nc3cccc(OC)c3)C2)cc1 (configuration not stated) | . | -28%[46.1 µM]
CN1C2CCC1CC(NC(=O)c1nn(C)c3ccccc13)C2 (configuration not stated) | 7% | -6%[46.1 µM]
C#CC(=O)N(c1ccc(OC)c(OC)c1)C(C(=O)NC1CCCC1)c1cccs1 (configuration not stated) | . | 13µM*
CNC(=O)[C@H]1O[C@H](n2cnc3c(NCc4cccc(I)c4)nc(Cl)nc32)[C@@H](O)[C@@H]1O | -2% | .
O=c1c(-c2ccc(Cl)cc2)nc2cncnc2n1Cc1ccccc1Cl | -7% | .
O=C(NCc1cccnc1)/C(=C\c1ccc(-c2ccc(Cl)c(Cl)c2)o1)S(=O)(=O)c1ccccc1 | 25% | 13µM*
